Compound activity as filed in PubChem BioAssay.
Most compounds without a hit are left out; they make up all but 9.6% or so of the library.
Lmaj promast – inhibitors of Leishmania major promastigote growth; AID 1063; inhibition, % at 10 µM; 9% of 200,000 active; Leishmania major promastigotes, resazurin fluorescence viability; in the data active means inhibition above about 50%;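 further: promastigotes grown with compound for 44 hours at 28 °C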
HCT116 bCat-KO – beta-catenin-lacking colon tumor cell growth suppression; HCT116 beta-catenin knockout viability, CellTiter-Glo, 60 h; hits give low values; viability, % at 10 µM; 1.5% of 140,000 active;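 active means viability at or under a set limit, the compound median less 4 SD, cut at about 6% in these data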;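 further: 0% = Hyamine 1622 control at 20 µM and 100% = untreated cell control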
Ins promoter up – MIN6 insulin promoter up-regulation; 0.3% of 190,000 active; MIN6 insulin promoter-GFP reporter, high-content imaging; hits give high values; AID 1625; z-score at 5 µM;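 active means z-score above 3 at 5 µM with at least 500 cells counted in the well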
HCT116 PTEN-null – PTEN-deleted cell growth suppression. HCT116 PTEN-null viability, CellTiter-Glo, 60 h; hits give low values. viability, % at 10 µM. 1.2% of 140,000 active. AID 827;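 active means viability at or below a set limit, 4 SD under the median of all tested compounds, cut at about 3.7% in these data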;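 further: PTEN knockout HCT116 line with beta catenin targeted HCT116 as companion control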
Autophagy mod – autophagy modulation, high-content screen; MEF GFP-LC3 puncta imaging; test concentration mostly 10 µM; calls only at 10 µM (by protocol); 0.98% of 190,000 active; AID 463193;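 active means percentage of spot-positive cells more than 3 SD above its plate mean, without a fluorescence outlier flag or 80% toxicity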;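 further: spot-positive cell cutoff set from DMSO-treated cells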
Insulin prom inh – TRM-6 insulin promoter activity inhibition; TRM-6 cells (human fetal islet line), insulin promoter-eGFP reporter, imaging; reporter expression induced with tamoxifen; inhibition, % at 2 µM; 0.9% of 130,000 active; AID 1273;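 active means inhibition above the mean plus 3 SD, with well images judged a real hit on visual review, cut at about 60% in these data, passing the limit was not always enough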
Active calls of the source: *.

Screening CCc1ccc(-c2nc(C)c(CCO)c(=O)[nH]2)cc1 returned Lmaj promast -7.1, Ins promoter up -1.55 and Autophagy mod inactive.
COc1cccc(/C=N/NC(=O)CCn2cnc3ccccc32)c1 was read as Ins promoter up 3.74*.
Screening CCOc1cc(NC(=S)Nc2ccccc2)c(OCC)cc1NC(=O)c1ccccc1 returned Lmaj promast 87.9*, HCT116 bCat-KO 91.6, HCT116 PTEN-null 101.6, Autophagy mod inactive and Insulin prom inh -66.7.
Screening CCN1CCCC1CNCc1ccccc1OCc1ccc(F)cc1 (centres undefined) returned Lmaj promast 99.6*, HCT116 bCat-KO 70.2, Ins promoter up 0.08, HCT116 PTEN-null 82.7, Autophagy mod inactive and Insulin prom inh -97.2.
CC(C)c1nc2ccc(NC(=O)C3CCCCC3)cc2[nH]1 was read as Lmaj promast 4.9, HCT116 bCat-KO 94.4, Ins promoter up 0.01, HCT116 PTEN-null 94.5, Autophagy mod inactive and Insulin prom inh -39.5.
For Cc1ccc(Cl)cc1NC(=O)C(Cc1ccccc1)N1C(=O)C2C3CCC(C3)C2C1=O (centres undefined) the results were Lmaj promast 18.4, HCT116 bCat-KO 82.4, HCT116 PTEN-null 69.9 and Autophagy mod inactive.
For O=C(COC(=O)c1ccccc1Nc1ccc(SC(F)F)cc1)NC1CC1 the results were Lmaj promast 61.0*, HCT116 bCat-KO 83.0, Ins promoter up -0.22, HCT116 PTEN-null 77.1, Autophagy mod inactive and Insulin prom inh -29.6.
`CN(C)CCOc1ccccc1-c1ccccc1` gave Lmaj promast 5.7, HCT116 bCat-KO 98.6, Ins promoter up 0.78, HCT116 PTEN-null 93.1, Autophagy mod inactive and Insulin prom inh -4.2.
`COc1ccc(CCn2c(C)cc3c(c2=O)C(c2ccc4c(c2)OCO4)C(C#N)=C(N)O3)cc1OC` (centres undefined) gave Lmaj promast 30.9, HCT116 bCat-KO 66.8, Ins promoter up -2.17, HCT116 PTEN-null 68.3, Autophagy mod inactive and Insulin prom inh -14.8.
`CCCn1c(=O)c(C(=O)NCc2ccccn2)c(O)c2ccccc21` gave Lmaj promast -4.3, HCT116 bCat-KO 97.2, Ins promoter up 0.1, HCT116 PTEN-null 98.9, Autophagy mod inactive and Insulin prom inh -320.0.
Screening CCCC(=O)N1CCN(c2ccc(NC(=O)c3ccc(Br)o3)cc2)CC1 returned Lmaj promast -3.4, HCT116 bCat-KO 91.6, Ins promoter up -0.04, HCT116 PTEN-null 109.8, Autophagy mod inactive and Insulin prom inh -2.7.
CCN1CC(CN(C)Cc2nc(-c3ccco3)oc2C)CC1=O (centres undefined) was read as Lmaj promast -4.9, Ins promoter up -0.11 and Autophagy mod inactive.
For Cn1c(=O)cc(OCC(=O)N2CCCc3ccccc32)c2ccccc21 the results were Lmaj promast -6.5, HCT116 bCat-KO 96.2, Ins promoter up -0.12, HCT116 PTEN-null 99.7 and Autophagy mod inactive.
For CCCCNC(=O)CCc1nc2cccnc2n1Cc1ccc(OC)cc1 the results were Lmaj promast 16.7, HCT116 bCat-KO 95.6, HCT116 PTEN-null 104.5, Autophagy mod inactive and Insulin prom inh 83.3*.
Screening CN(C)C(=O)CCc1nc2sc3c(c2c(=O)[nH]1)CCCC3 returned Lmaj promast -1.3, HCT116 bCat-KO 96.8, Ins promoter up 0.61, HCT116 PTEN-null 112.5, Autophagy mod inactive and Insulin prom inh 6.5.
For C=C(C)COc1ccc(-c2[nH]ncc2Oc2cccc(OC)c2)c(O)c1 the results were Lmaj promast 74.0*, HCT116 bCat-KO 16.8, Ins promoter up -0.67, HCT116 PTEN-null 23.7, Autophagy mod inactive and Insulin prom inh -35.7.
`CCCN(CCO)Cc1ccc(Br)cc1` gave Lmaj promast -2.9, HCT116 bCat-KO 100.1, Ins promoter up -1.15, HCT116 PTEN-null 91.7, Autophagy mod inactive and Insulin prom inh 21.6.
For O=C(/C=C/c1ccnc2ccccc12)c1cccs1 the results were Lmaj promast 99.8*, Ins promoter up 1.48 and Autophagy mod inactive.
`CCOC(=O)C1(Cc2ccc(Cl)cc2)CCN(CCCn2cccn2)CC1` gave Lmaj promast 84.7*, Ins promoter up -0.16, Autophagy mod inactive and Insulin prom inh -43.8.
